# Results filed as inconclusive are left out. The source made the active and inactive calls. The call rests on the fitted dose curve; in most records, active means well fitted inhibition curve with a large enough effect in the signal ratio in the repeat runs (not every such curve was filed as active); inconclusive means weak or mixed curves, or effect the other way; inactive means no such curve, though single readings can be large or run the other way; the % refers to the signal ratio.
# Target: Peroxisome proliferator-activated receptor delta (Homo sapiens) (UniProt Q03181)
# Sequence (Q03181 whole entry, looked up): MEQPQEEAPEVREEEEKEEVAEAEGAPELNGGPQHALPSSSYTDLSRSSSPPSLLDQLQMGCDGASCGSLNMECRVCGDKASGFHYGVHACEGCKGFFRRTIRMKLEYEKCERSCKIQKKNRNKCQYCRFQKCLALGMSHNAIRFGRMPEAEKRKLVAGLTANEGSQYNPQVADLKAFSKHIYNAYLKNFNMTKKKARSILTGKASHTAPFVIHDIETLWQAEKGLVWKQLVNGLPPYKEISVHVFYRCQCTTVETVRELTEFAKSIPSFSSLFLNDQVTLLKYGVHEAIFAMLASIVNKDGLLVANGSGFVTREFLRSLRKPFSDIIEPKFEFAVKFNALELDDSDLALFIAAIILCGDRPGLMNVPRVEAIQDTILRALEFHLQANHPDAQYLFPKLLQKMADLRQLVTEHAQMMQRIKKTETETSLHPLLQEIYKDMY
# Assay: qHTS assay to identify small molecule antagonists of the peroxisome proliferator-activated receptor delta (PPARd) signaling pathway (AID 743215);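 further: cells stimulated with agonist L165041 at 300 nM final during compound exposure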
# Conditions: HEK293H PPARd-UAS-bla, beta-lactamase FRET ratio, antagonist, 17 h; series mostly up to 62 µM; ratio activity, negative = inhibition: at the top concentration
# Text: U.S. Tox21 Program National Center for Advancing Translational Sciences [NCATS] NIH Chemical Genomics Center [NCGC] U.S. Environmental Protection Agency [EPA] National Institutes of Environmental Health Sciences [NIEHS] National Toxicology Program [NTP] U.S. Food and Drug Administration [FDA] Tox21 Assay Overview: The peroxisome proliferator-activated receptors (PPARs) are lipid-activated transcription factors of the nuclear receptor superfamily with three distinct subtypes namely PPAR alpha, PPAR delta (PPARd) and PPAR gamma. All these subtypes heterodimerizes with Retinoid X receptor (RXR) and have different physiological functions. […] To identify the compounds that inhibit PPAR-delta signaling, GeneBLAzer PPAR delta UAS-bla HEK293H cell line (Invitrogen, Carlsbad, CA, USA) containing a beta-lactamase reporter gene under the control of an Upstream Activator Sequence (UAS) was used to screen the Tox21 compound library.
# Tox21 Assay Protocol Summary: PPARd-bla cells were dispensed at 3000 cells/5uL/well in 1536-well black wall/clear bottom plates using a Multidrop Combi (Thermo Fisher Scientific, Waltham, MA) dispenser. After the assay plates were incubated at 37 C and 5% CO2 for 5 h, 23 nL of compounds dissolved in DMSO, positive controls or DMSO only was transferred to the assay plate by a Pintool station (Kalypsys, San Diego, CA), followed by addition of 1ul L165041 (300 nM, final concentration in the wells). The assay plates were incubated at 37 C for 17 h, and then 1 uL of LiveBLAzerTM B/G FRET substrate was added using a Bioraptr Flying Reagent Dispenser (FRD) workstation (Beckman Coulter, Indianapolis, IN, USA). The assay plates were incubated at room temperature for 2 h and fluorescence intensity was measured by an Envision plate reader (PerkinElmer, Shelton, CT).
# On the % scale 0 is the no-effect control and ±100 the full control effect.
row,SMILES,"ratio activity, negative = inhibition"
1,CCCCCC(CO)CCC (stereo not given),4.88% (inactive)
2,C=CC(=O)OCCOC(=O)CCC(=O)O,2.53% (inactive)
3,CC[C@]12CCCN3CCc4c(n(c5ccccc45)C(=O)C1)[C@@H]32,-0.104% (inactive)
4,CN(C)CC[C@@H](c1ccc(Br)cc1)c1ccccn1,-2.56% (inactive)
5,CCCCCCCC/C=C\CCCCCCCC(N)=O,0.366% (inactive)
6,O=C(/C=C/c1ccc(O)c(O)c1)O[C@@H]1C[C@](O)(C(=O)O)C[C@@H](O)[C@H]1O,7.14% [at 80.4 µM] (inactive)
7,c1ccc(-c2nc[nH]c2-c2ccccc2)cc1,-2.14% (inactive)
8,CC(=O)NCCCS(=O)(=O)O,-6.55% [at 28.9 µM] (inactive)
9,CCN(CC)CCc1nc(-c2ccccc2)no1,-2.25% (inactive)
10,Cn1c(N)nc2nc[nH]c2c1=O,1.39% (inactive)
11,O=C(Cl)c1ccc([N+](=O)[O-])cc1,4.67% (inactive)
12,O=C(Cl)c1c(Cl)cccc1Cl,13.7% [at 80.4 µM] (inactive)
13,C1CCC2OC2C1 (stereo not given),8.19% [at 80.4 µM] (inactive)
14,O=C(CC(=O)c1ccccc1)c1ccccc1,0.329% [at 80.4 µM] (inactive)
15,Cc1ccc2c(ccc3ccccc32)c1,-7.15% [at 80.4 µM] (inactive)
16,CC[C@@H]1C[C@H](N(Cc2cc(C(F)(F)F)cc(C(F)(F)F)c2)C(C)=O)c2cc(C(F)(F)F)ccc2N1C(=O)OC(C)C,-0.0329% (inactive)
17,C=C(C)C(=O)OCCN(C)C,-19.6% [at 80.4 µM] (inactive)
18,CCOC(=S)SSC(=S)OCC,-10.4% (inactive)
19,C1=Cc2ccccc2C1,-8.16% (inactive)
20,COC(=O)CSc1cc(N=c2sc(=O)n3n2CCCC3)c(F)cc1Cl,-8.77% (inactive)

row,SMILES,"ratio activity, negative = inhibition"
1,CCCCCOC(=O)c1ccc(O)cc1,7.51% [at 80.4 µM] (inactive)
2,CCCCOC(O)CC (stereo not given),-13.9% (inactive)
3,CCOC(=O)C1=NN(c2ccccc2)C(=O)C1,6.58% (inactive)
4,CC(C)(Oc1ccc(Cl)cc1)C(=O)OCCCOC(=O)C(C)(C)Oc1ccc(Cl)cc1,12.4% (inactive)
5,O=C(O)c1cn(C2CC2)c2cc(Cl)c(F)cc2c1=O,12.4% (inactive)
6,CC(C(=O)O)c1ccc(-c2ccccc2)c(F)c1 (stereo not given),-3.71% (inactive)
7,CCC(C)N(C)C(=O)c1cc2ccccc2c(-c2ccccc2Cl)n1 (stereo not given),-17.2% (inactive)
8,CC(C)CCCCCCOC(=O)c1ccc(C(=O)OCCCCCCC(C)C)c(C(=O)OCCCCCCC(C)C)c1,0.556% (inactive)
9,CC(=O)O[C@H]1C[C@@H]2CC[C@@H]3[C@H](CC[C@@]4(C)[C@H]3C[C@H]([N+]3(C)CCCCC3)[C@@H]4OC(C)=O)[C@@]2(C)C[C@@H]1N1CCCCC1,-2.49% (inactive)
10,Cc1ccc(C(C)c2ccc(C)c(C)c2)cc1C,-4.68% (inactive)
11,O=C(O)Cc1sc(-c2ccccc2)nc1-c1ccc(Cl)cc1,1.95% (inactive)
12,CC1(C)CCC(C)(C)c2cc(NC(=O)c3ccc(C(=O)O)cc3)ccc21,4.88% (inactive)
13,Cn1c(=O)c2c(ncn2CC(O)CO)n(C)c1=O (stereo not given),-27.5% (inactive)
14,C[C@@H](C1=C(CCN(C)C)Cc2ccccc21)c1ccccn1,-4.96% (inactive)
15,CC(C)(C)C1CCCCC1O (stereo not given),-8.06% (inactive)
16,Cc1ccc(O)c([C@H](CCN(C(C)C)C(C)C)c2ccccc2)c1,-2.86% (inactive)
17,Oc1ccc(Cc2ccccc2)cc1,-15.7% (inactive)
18,O=C(O)COC(=O)Cc1ccccc1Nc1c(Cl)cccc1Cl,5.74% (inactive)
19,CCN(CC)C(C)CN1c2ccccc2Sc2ccccc21 (stereo not given),0.572% (inactive)
20,Cc1ccc(C(N)=O)cc1N,15.4% (inactive)

# — PubChem BioAssay (Tox21)
